Most compounds without a hit are left out; they make up all but 3.3% or so of the library.
HGIII-sPLA2 inh = Blocks human group III sPLA2 activity | Q9NZ20 | QFRET BODIPY PC-A2 liposome hydrolysis, fluorescence | inhibition, % at 12.2 µM | 0.56% of 370,000 active | AID 743126;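 active = inhibition above mean plus 3 SD of compounds lying within the high and low control bounds, cut at about 19% in these data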;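 note: 0% = median of test compound wells and 100% = no enzyme DMSO wells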
Target sequence (Q9NZ20 whole entry, looked up): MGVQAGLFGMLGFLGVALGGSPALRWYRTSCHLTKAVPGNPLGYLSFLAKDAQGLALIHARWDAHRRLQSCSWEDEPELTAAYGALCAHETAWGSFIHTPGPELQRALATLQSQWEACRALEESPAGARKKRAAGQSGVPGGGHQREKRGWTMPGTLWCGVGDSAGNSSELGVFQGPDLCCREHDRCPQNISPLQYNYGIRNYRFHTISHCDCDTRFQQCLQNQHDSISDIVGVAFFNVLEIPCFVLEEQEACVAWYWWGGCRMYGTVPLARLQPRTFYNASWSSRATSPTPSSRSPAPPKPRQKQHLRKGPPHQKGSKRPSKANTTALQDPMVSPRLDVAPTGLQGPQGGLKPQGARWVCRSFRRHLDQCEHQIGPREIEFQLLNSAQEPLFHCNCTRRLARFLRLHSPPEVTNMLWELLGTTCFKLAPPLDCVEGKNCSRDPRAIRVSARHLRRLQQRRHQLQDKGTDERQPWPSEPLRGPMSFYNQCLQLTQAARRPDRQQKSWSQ
NR3A LBD binder = modulators (binders) of human NR3A ligand-binding domain; NR3A LBD differential scanning fluorimetry, Tm shift; 0% = protein alone, 100% = glycine-bound protein; Tm shift relative to glycine control, % at 25 µM; 2.5% of 340,000 active;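 active = melting temperature shift of at least 10% of the positive control shift, at one fixed dose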
SUMO HTRF inh = blocks human SUMOylation mediated by UBC9 | inhibition, % at 35 µM | HTRF SUMOylation assay, SAE1/SAE2 + UBC9, in vitro | AID 2006 | 0.36% of 290,000 active; in the data active = inhibition above about 50%, passing the limit was not always enough
UBC13 polyUb = human UBC13 polyubiquitination inhibition; inhibition, % at 20 µM; UBC13 polyubiquitin chain formation, TR-FRET; P61088; 0.47% of 330,000 active; in the data active = inhibition above about 45%, passing the limit was not always enough
* marks the source's active call; other numbers are inactive results; · = no result shown.

SMILES | HGIII-sPLA2 inh | NR3A LBD binder | SUMO HTRF inh | UBC13 polyUb
CCCCn1c(O)c(C(C)=NCc2ccc3c(c2)OCO3)c(=O)[nH]c1=O | -7 | -4 | -2 | 5
Nc1c2c(nc3ccccc13)CCN(Cc1ccccc1)C2 | -6 | -5 | 26 | -73
O=c1[nH]c(=O)n(-c2ccccc2Cl)c(O)c1C=NCCN1CCCCC1 | -3 | 401* | 10 | -1
NC(Cc1ccccc1)[P+](=O)O (stereo not drawn) | 9 | · | · | ·
COc1cc(O)c2c(c1)/C=C/C[C@H](O)[C@H](O)[C@@H](O)/C=C/C[C@H](C)OC2=O | 14 | · | · | ·
O=C(COC(=O)c1ccc(O)cc1)Nc1ccc(Cl)cc1C(=O)c1ccccc1 | -33 | 18* | -28 | 9
COC(=O)C1=C(c2ccc(OCc3ccccc3)cc2)C[C@@H]2CC[C@H]1N2C(=O)NCCCCc1ccccc1 | -2 | · | · | ·
CCCCOc1ccc(CCN)cc1Cl | 3 | -11 | 17 | 12
COc1ccc(N2C(=O)NC(=O)/C(=C/c3ccc([N+](=O)[O-])s3)C2=O)cc1 | -14 | -4 | 51* | -26
CC[C@H](C(N)=O)N1CCCC1=O | -1 | · | · | ·
CCOC(=O)C(O)(c1ccc(NC(=O)Oc2ccccc2)cc1)C(F)(F)F (stereo not drawn) | 1 | 16* | -1 | 0
O=C(NN=Cc1ccc(N(CCCl)CCCl)cc1)c1cc(=O)[nH]c(=O)[nH]1 | 6 | 8 | · | ·
COP(=O)(C(=O)Nc1ccccc1)C(CC(C)C)NC(=O)OCc1ccccc1 (stereo not drawn) | 3 | · | · | ·
Cc1ccc(C(=O)NCCN2CCC3(CC2)C(=O)NCN3c2ccccc2)cc1 | 1 | · | · | ·
O=C(CNC(=O)OCc1ccccc1)NC(Cc1ccccc1)P(=O)(Oc1ccccc1)Oc1ccccc1 (stereo not drawn) | -27 | · | · | ·
CCn1nc(/C=C/c2ccccc2)nc2c(=O)n(C)c(=O)nc1-2 | -3 | -1 | 99* | -248
S=C1NC2(CCCCC2)NC12CCCCC2 | 6 | 16* | 11 | 3
Nc1c(C(=O)NCc2ccco2)c2nc3ccccc3nc2n1Cc1ccc(F)cc1 | -6 | -4 | 100* | -10
CCOC(=O)c1ccc2[nH]c(-c3ccc(S(=O)(=O)F)cc3)cc(=O)c2c1 | 1 | 24* | 23 | -3
Cc1ccsc1C(=O)C1CCCN(Cc2ccc(-n3cccn3)cc2)C1 (stereo not drawn) | -9 | -1 | 65* | -2
CCC1([N+](=O)[O-])COP(=O)(NCc2cccnc2)OC1 (stereo not drawn) | -2 | 13* | · | ·
COc1cc(/C=C2/C(=O)NC(=O)N(c3ccccc3)C2=O)ccc1O | -6 | -14 | 1 | 0
CCOC(=O)c1c(NC(=O)c2c(N)n(CCCOC)c3nc4ccccc4nc23)sc2c1CCCC2 | -3 | 24* | 52 | 22
Nc1c(C(=O)NCCCc2ccccc2)c2nc3ccccc3nc2n1Cc1cccs1 | -3 | 22* | 100 | -3
CCCCOc1nc2ccccc2c(=O)n1-c1ccccc1 | 3 | 13* | -14 | 10
SMILES | HGIII-sPLA2 inh | NR3A LBD binder | SUMO HTRF inh | UBC13 polyUb
O=C1NC(=S)NC(=O)C1Cc1ccccc1 | 5 | 13* | · | ·
Oc1c(Cl)c(Cl)c(Cl)c(Cl)c1Cl | -17 | 19* | · | -11
CCOC(=O)[C@]12Cc3cc(C)ccc3[C@H]1N(Cc1ccccc1)C(=O)c1cc(F)c(F)cc12 | -4 | · | · | ·
c1cncc(-c2ccc3n2Cc2cnnn2-c2ccccc2-3)c1 | 0 | · | · | ·
CCOC(=O)[C@]12Cc3cc(OC)ccc3[C@H]1N(Cc1ccccc1)C(=O)c1cc(F)c(F)cc12 | 1 | 13* | · | ·
N#CC1c2ccccc2-n2nncc2CN1C(=O)c1ccc([N+](=O)[O-])o1 (stereo not drawn) | 1 | · | · | ·
C=CCN1C(=O)/C(=C/c2cccs2)C(=O)NC1=S | -2 | 0 | -3 | ·
CN1c2ccc(Br)cc2[C@H]2NCC[C@H]2[C@H]1CO | -1 | · | · | ·
O=C(NCCN1CCC2(CC1)C(=O)NCN2c1ccccc1)c1ccc(OC(F)(F)F)cc1 | 2 | · | · | ·
COc1cccc(N2CCN(Cc3cccc(Cl)c3)CC2)c1 | · | 13* | 9 | 4
O=[N+]([O-])c1ccc(N2CCNCC2)c2ncccc12 | · | · | 2 | ·
CN1CCC2(CC1)C(C#N)=C(N)NC(S)=C2C#N | -6 | -1 | 57* | 10
CCOc1cc(/C=C2/C(=O)NC(=O)N(c3ccc(CC)cc3)C2=O)ccc1OC(=O)c1cccs1 | · | 74* | -5 | 1
CCOC(=O)CNC(=O)N1Cc2cc(Br)ccc2-n2nncc2C1 | 3 | · | · | ·
CC(C)(C)OC(=O)NCCCCC(N)[P+](=O)O (stereo not drawn) | -3 | · | · | ·
CC(=NCCc1ccccc1)c1c(O)n(C)c(=O)n(C)c1=O | 1 | -1 | 15 | 7
Nc1cc2nc3ccccc3nc2cc1N | -6 | 0 | 81* | -118
CN[C@@H]1C[C@@H](c2ccc(Cl)c(Cl)c2)c2ccccc21 | · | · | -14 | 46*
CCOC(=O)C(C)Oc1cc(C)cc2oc(=O)c3c(c12)CCCC3 (stereo not drawn) | -3 | 15* | 11 | 1
COCCCn1c(N)c(C(=O)NCCC(C)C)c2nc3ccccc3nc21 | -8 | -1 | 102 | 23
CCC1(OC(=O)CN)C(=O)OCc2c1cc1n(c2=O)Cc2cc3ccccc3nc2-1 (stereo not drawn) | · | 1 | 57* | ·
C/C(=N\Nc1cccc2ccccc12)c1c(O)n(Cc2ccccc2)c(=O)[nH]c1=O | -10 | 1 | 52* | -17
C[C@]12CC[C@H](O)CC1=CCC1C2CC[C@]2(C)C(=O)[C@H](Br)CC12 (stereo partly drawn) | -4 | 14* | · | 11
Cc1ccccc1CCC[C@H](CC1CCCCC1)CN(C)C(=O)Oc1ccccc1 | 6 | · | · | ·
O=C1CC[C@@]2(O)[C@H]3Cc4ccc(O)c5c4[C@@]2(CCN3CC2CC2)C1O5 (stereo partly drawn) | -16 | · | · | ·
SMILES | HGIII-sPLA2 inh | NR3A LBD binder | SUMO HTRF inh | UBC13 polyUb
CO[C@H]([C@H](C)/C=C/N(C)C=O)[C@@H](C)C(=O)CC[C@H](C)[C@H](O)[C@H](C)[C@H]1OC(=O)/C=C/C(C)=C/[C@H](O)[C@H](OC)C[C@@H]2C=CC[C@@H](C[C@H](OC)[C@@H](CO)[C@@H](OC)C[C@@H](OC)[C@@H]1C)O2 | -12 | · | · | ·
CCCCn1c(O)c(C=NCc2ccc3c(c2)OCO3)c(=O)[nH]c1=O | 1 | 11* | -7 | 4
O=C1NC(=O)N(Cc2ccc(F)cc2)C(=O)/C1=C\c1ccc([N+](=O)[O-])s1 | -9 | -7 | 63* | -48
O=c1[nH]cc(N(CCCl)CCCl)c(=O)[nH]1 | 5 | · | · | ·
CCOC(=O)[C@]12Cc3cc(OC)ccc3[C@H]1N(Cc1ccccc1)C(=O)c1ccccc12 | -12 | -4 | · | ·
C/C(=N\NC(=O)c1ccccc1)c1c(O)n(Cc2ccccc2)c(=O)[nH]c1=O | -10 | -1 | -9 | -7
CCOC(=O)[C@]12Cc3cc(C)ccc3[C@H]1N(Cc1ccccc1)C(=O)c1ccccc12 | -11 | 12* | · | ·
Clc1ccc(C[n+]2c(-c3ccccc3)cc(-c3ccccc3)cc2-c2ccccc2)cc1 | 13 | -7 | · | 47*
CCN1C(=O)/C(=C/c2ccc(N(CC)CC)cc2OC)C(=O)NC1=S | 6 | 14* | 8 | -60
CCC(NC(=O)OCc1ccccc1)P(=O)(Oc1ccccc1)Oc1ccccc1 (stereo not drawn) | -5 | · | · | ·
COc1ccc2c3c([nH]c2c1)[C@H](C=C(C)C)N1C(=O)[C@@H]2CCCN2C(=O)[C@@H]1C3 | -22 | · | · | ·

Source: PubChem
